# Measured values from PubChem BioAssay (NCI).
# Several values for one entry are separate records, joined by “and”; a condition that tells them apart may be missing. Equal values may be shown once. The panel holds about 83,000 compounds, 20% with a hit somewhere; the sample as a whole holds those more often.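 How to read the values: 0–100, growth inhibition (40 = 60% inhibited); 0, no net growth; -100 to 0, cell death (-40 = 40% of starting cells died; -100 = all dead).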 Activity calls are given as the source filed them. Rule for the calls: active = growth percent below 10; inactive = the rest.
# What was measured:
# Assay in all cases: NCI-60 one-dose screen, 48 h (100 = growth as untreated, 0 = no growth, -100 = all killed)
# Settings in all cases: 10 µM unless noted
# SK-MEL-2 melanoma = test system: SK-MEL-2 melanoma
# EKVX NSCLC = test system: EKVX NSCLC
# SN12C renal = test system: SN12C renal
# TK-10 renal = test system: TK-10 renal
# ACHN renal = test system: ACHN renal
# CAKI-1 renal = test system: CAKI-1 renal
# A498 renal = test system: A498 renal
# MOLT-4 leukemia = test system: MOLT-4 leukemia
# SR leukemia = test system: SR leukemia
# RPMI-8226 leukemia = test system: RPMI-8226 leukemia
# OVCAR-8 ovarian = test system: OVCAR-8 ovarian
# OVCAR-5 ovarian = test system: OVCAR-5 ovarian
# OVCAR-4 ovarian = test system: OVCAR-4 ovarian
# SK-OV-3 ovarian = test system: SK-OV-3 ovarian
# IGROV1 ovarian = test system: IGROV1 ovarian
# OVCAR-3 ovarian = test system: OVCAR-3 ovarian
# HS 578T breast = test system: HS 578T breast
# NCI/ADR-RES ovarian = test system: NCI/ADR-RES ovarian
# CCRF-CEM leukemia = test system: CCRF-CEM leukemia
# UO-31 renal = test system: UO-31 renal
SMILES,growth (SK-MEL-2 melanoma),growth (EKVX NSCLC),growth (SN12C renal),growth (TK-10 renal),growth (ACHN renal),growth (CAKI-1 renal),growth (A498 renal),growth (MOLT-4 leukemia),growth (SR leukemia),growth (RPMI-8226 leukemia),growth (OVCAR-8 ovarian),growth (OVCAR-5 ovarian),growth (OVCAR-4 ovarian),growth (SK-OV-3 ovarian),growth (IGROV1 ovarian),growth (OVCAR-3 ovarian),growth (HS 578T breast),growth (NCI/ADR-RES ovarian),growth (CCRF-CEM leukemia),growth (UO-31 renal)
CCOc1ccc2cc(-c3nn(CC4CCNCC4)c4ncnc(N)c34)ccc2c1,108% (inactive),101% (inactive) and 55.6% (inactive),82.9% (inactive) and 28.9% (inactive),77.1% (inactive) and 80.5% (inactive),102% (inactive) and 49.5% (inactive),95.4% (inactive) and 81.9% (inactive),73% (inactive) and 37% (inactive),66.1% (inactive) and -12.1% (active),59.3% (inactive) and -25.2% (active),90.6% (inactive) and -13.2% (active),92.1% (inactive) and 58.5% (inactive),92% (inactive) and 70.5% (inactive),55.8% (inactive) and 42.7% (inactive),91.7% (inactive) and 45.9% (inactive),92.7% (inactive) and 47.8% (inactive),101% (inactive) and 74.7% (inactive),83.8% (inactive) and 22.1% (inactive),99.5% (inactive) and 93.5% (inactive),,
Cc1nnc(NC/C=C/c2ccccc2)s1,122% (inactive),101% (inactive),105% (inactive) and 108% (inactive),96.4% (inactive) and 111% (inactive),103% (inactive) and 112% (inactive),112% (inactive),96.1% (inactive),92.8% (inactive) and 111% (inactive),113% (inactive),102% (inactive) and 118% (inactive),102% (inactive),112% (inactive),102% (inactive) and 111% (inactive),98.4% (inactive) and 118% (inactive),112% (inactive) and 114% (inactive),99.7% (inactive),122% (inactive) and 105% (inactive),103% (inactive) and 102% (inactive),113% (inactive),
COc1ccc(CCN(C)CCCC(C#N)(c2ccc(OC)c(OC)c2)C(C)C)cc1OC (stereo not given),93.5% (inactive) and 109% (inactive),92.1% (inactive) and 90.3% (inactive) and 98.6% (inactive),92.7% (inactive) and 107% (inactive) and 109% (inactive),97.1% (inactive) and 127% (inactive) and 95.8% (inactive),93.2% (inactive) and 95.8% (inactive),73% (inactive) and 79.3% (inactive) and 94.5% (inactive),56.5% (inactive) and 96.5% (inactive) and 75.5% (inactive),72.9% (inactive) and 83.8% (inactive) and 95.8% (inactive),80.8% (inactive) and 94.1% (inactive) and 90.1% (inactive),83.9% (inactive) and 83.6% (inactive) and 94.5% (inactive),97.5% (inactive) and 93.2% (inactive),93.1% (inactive) and 81% (inactive) and 92.6% (inactive),85.1% (inactive) and 104% (inactive),101% (inactive) and 98.3% (inactive) and 97.9% (inactive),98.7% (inactive) and 94.4% (inactive),103% (inactive) and 101% (inactive) and 96% (inactive),,86.6% (inactive) and 92% (inactive) and 86.1% (inactive),95% (inactive) and 86.2% (inactive) and 97.9% (inactive),
Nc1ncnc2c1ncn2C1CC(O)C(CO)O1 (stereo not given),37.6% (inactive) and 100% (inactive),100% (inactive) and 118% (inactive),105% (inactive) and 104% (inactive),,110% (inactive) and 120% (inactive),103% (inactive) and 100% (inactive),105% (inactive) and 98.5% (inactive),114% (inactive) and 92.3% (inactive),110% (inactive) and 95% (inactive),102% (inactive) and 105% (inactive),102% (inactive) and 109% (inactive),103% (inactive) and 116% (inactive),113% (inactive) and 107% (inactive),105% (inactive) and 110% (inactive),116% (inactive),127% (inactive) and 109% (inactive),107% (inactive) and 153% (inactive),104% (inactive) and 113% (inactive),,89% (inactive) and 88.8% (inactive)
C1CCCCNCCC1,115% (inactive),99.8% (inactive),108% (inactive),125% (inactive),117% (inactive),90.2% (inactive),113% (inactive),110% (inactive),110% (inactive),99.5% (inactive),110% (inactive),106% (inactive),109% (inactive),117% (inactive),140% (inactive),112% (inactive),,127% (inactive),104% (inactive),
CCCCCN(CCCCC)CC(O)c1cc2c(c3ccccc13)CCCC2 (stereo not given),79.1% (inactive) and 97.2% (inactive),77.9% (inactive) and 46% (inactive),72.1% (inactive) and 75.1% (inactive),87.5% (inactive) and 73.4% (inactive),55.8% (inactive) and 49% (inactive),34.5% (inactive) and -32% (active),108% (inactive) and 39.3% (inactive),41.7% (inactive) and 61.7% (inactive),11.1% (inactive) and 14.2% (inactive),15.4% (inactive) and 34.8% (inactive),88.6% (inactive) and 94.3% (inactive),66.9% (inactive) and 55.6% (inactive),60.9% (inactive) and 59.9% (inactive),84.2% (inactive) and 79% (inactive),,71.9% (inactive) and 54.4% (inactive),85.6% (inactive) and 2.9% (active),70% (inactive) and 63.7% (inactive),52.9% (inactive) and 57.2% (inactive),
O=[N+]([O-])c1ccccc1/C=N\Nc1ccccc1,86.9% (inactive) and 107% (inactive),69.3% (inactive) and 93.5% (inactive),84.9% (inactive) and 87.6% (inactive),118% (inactive) and 92.6% (inactive),61.4% (inactive) and 64.2% (inactive),71.9% (inactive) and 60.8% (inactive),79.7% (inactive) and 70.1% (inactive),76.4% (inactive) and 89.9% (inactive),98.5% (inactive) and 51.8% (inactive),77.5% (inactive) and 95.6% (inactive),91.1% (inactive) and 89.9% (inactive),91.1% (inactive) and 89.2% (inactive),82.2% (inactive) and 86.3% (inactive),90.6% (inactive) and 93.7% (inactive),74.4% (inactive) and 59.1% (inactive),94.5% (inactive) and 92.7% (inactive),90.3% (inactive) and 118% (inactive),73.3% (inactive) and 75.6% (inactive),65.1% (inactive) and 50.8% (inactive),
CC(C)N=c1cc2n(-c3ccc(Cl)cc3)c3ccccc3nc-2cc1Nc1ccc(Cl)cc1,-32.7% (active) and 0.294% (active) and -36.1% (active),39.6% (inactive) and 23% (inactive) and 12.3% (inactive),16.9% (inactive) and 25.6% (inactive) and 1.46% (active),,27.2% (inactive) and 30.9% (inactive) and 17.8% (inactive),40.5% (inactive) and 22.6% (inactive) and 5.83% (active),74.8% (inactive) and 18.4% (inactive),6.96% (active) and 15.3% (inactive) and -11.7% (active),-35.4% (active) and 9.31% (active),2.57% (active) and -21.9% (active) and -42.6% (active),15.1% (inactive) and 48.7% (inactive) and 14.1% (inactive),38.3% (inactive) and 49.6% (inactive) and 11.3% (inactive),5.39% (active) and 11.1% (inactive) and 7.85% (active),37.6% (inactive) and 52.9% (inactive) and 42.6% (inactive),,-37.5% (active) and -71.1% (active) and -66.3% (active),,23.2% (inactive) and -2.63% (active) and 39.2% (inactive),15% (inactive) and 28.5% (inactive) and 1.85% (active),27.9% (inactive) and -17% (active) and -5.99% (active)
